Assay outcomes: PubChem BioAssay, National Center for Advancing Translational Sciences (NCATS)
Rows were chosen to be rich in hits. Some 19% of all compounds tested hit in one or more screens of this group.
IL1B secr inh – qHTS for Inhibitors of Inflammasome Signaling: IL-1-beta AlphaLISA Primary Screen. THP-1 LPS/ATP IL-1B secretion, AlphaLISA, 16 h; stronger effect = lower value. activity change, % at 57.5 µM. 360,000 tested, 4.7% active; in the data active = activity change below about -50%; inconclusive = mostly about -30% to -49%
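Secreted IL-1B measured by AlphaLISA bead assay after 16 h compound exposure of THP-1 cells; compounds (final up to 57.5 uM) added 1 h before LPS (250 ng/mL) and ATP (1.25 mM) stimulation; lower signal means less secretion.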
S-ASM inh – Inhibitors of Secretory Acid Sphingomyelinase (S-ASM): qHTS; Sphingomyelin phosphodiesterase (Homo sapiens), P17405; placental ASM, HMU-PC fluorogenic substrate, 60 min; Potency, µM (top dose mostly 57.5 µM), usual class: inhibitors; 340,000 tested, 0.006% active
Target sequence (P17405 47-631 limits assumed): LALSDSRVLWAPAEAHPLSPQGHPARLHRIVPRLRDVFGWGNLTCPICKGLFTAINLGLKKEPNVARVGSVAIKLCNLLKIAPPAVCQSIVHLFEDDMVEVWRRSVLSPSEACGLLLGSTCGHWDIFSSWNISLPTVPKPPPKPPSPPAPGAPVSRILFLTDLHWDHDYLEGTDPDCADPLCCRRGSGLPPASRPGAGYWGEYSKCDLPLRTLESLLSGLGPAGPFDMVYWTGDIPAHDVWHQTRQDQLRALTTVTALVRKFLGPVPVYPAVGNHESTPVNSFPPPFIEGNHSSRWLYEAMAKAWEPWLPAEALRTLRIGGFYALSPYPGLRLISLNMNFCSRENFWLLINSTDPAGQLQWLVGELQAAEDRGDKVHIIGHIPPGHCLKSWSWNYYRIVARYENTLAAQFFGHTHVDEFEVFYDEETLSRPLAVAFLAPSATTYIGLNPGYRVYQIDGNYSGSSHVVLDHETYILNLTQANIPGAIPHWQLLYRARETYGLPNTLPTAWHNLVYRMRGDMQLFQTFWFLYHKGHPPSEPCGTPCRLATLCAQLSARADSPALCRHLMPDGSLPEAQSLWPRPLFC
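HMU-PC0 cleavage (9 uM final) by human placental ASM, 60 min at 37 °C following 10 min compound exposure at RT; stopped at pH 10, fluorescence Ex 386/Em 447 nm.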
TGFb SMAD3 inh – qHTS for Inhibitors of TGF-b; HepG2 CAGA-GFP TGF-b/SMAD3 reporter, GFP fluorescence, 18 h; TGF-beta stimulated, 500 pg/mL final; Potency, µM (series often up to 46.1 µM), usual class: inhibitors; 410,000 tested, 1.2% active; note: nearly all actives have a fitted effect of over 65% in size
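Inhibition of TGF-beta-driven CAGA-GFP reporter expression in HEPG2 cells is measured by cellular GFP fluorescence after 18 h stimulation with 500 pg/mL recombinant TGF-beta in 1% FBS medium at 37 degrees C.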
TDP1 cell noCPT – qHTS for Inhibitors of human tyrosyl-DNA phosphodiesterase 1 (TDP1): qHTS in cells in absence of CPT | 420,000 tested, 15% active | Potency, µM (highest dose often 46.2 µM), most hits filed as inhibitors | DT40 Tdp1-/- hTDP1 cells, no CPT, ATP luminescence, 48 h; note: nearly all actives have a fitted effect of over 55% in size
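Chicken DT40 Tdp1-/- cells stably complemented with human TDP1 were seeded at 400 cells/well with DMSO in place of 20 nM camptothecin. After compound pinning, cells grew at least 48 hr at 37 °C; viability read by CellTiter-Glo luminescence.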
HepG2 viability – qHTS for Inhibitors of TGF-b: Cytotox Counterscreen; 410,000 tested, 0.76% active; HepG2 CAGA-GFP viability, ATP luminescence, 18 h; Potency, µM (doses to about 46.1 µM), hits mostly cytotoxic; AID 588856, 2011
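HepG2 CAGA-GFP cells (1000/well, DMEM with 1% FBS) received compound, then TGF-beta at 500 pg/mL final, and were incubated 18 hours at 37 degrees C. Viability was read by CellTiter-Glo luminescence. Media-only wells were set as complete cell-killing and DMSO as no toxicity.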
DT40 TDP1 CPT – qHTS for Inhibitors of human tyrosyl-DNA phosphodiesterase 1 (TDP1): qHTS in cells in presence of CPT; chicken DT40 Tdp1-/-;hTDP1 cells + 20 nM CPT, ATP luminescence, 48 h; Potency, µM (highest dose often 46.2 µM), most hits filed as inhibitors; 420,000 tested, 12% active; AID 686979, 2013; note: nearly all actives have a fitted effect of over 55% in size
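Chicken DT40 Tdp1-/- cells complemented with human TDP1, 400 cells/well, exposed to compounds plus 20 nM camptothecin for at least 48 h at 37 C; viability read as ATP content by CellTiter-Glo luminescence.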
Each line names hits and unclear results; the compound was inactive in the other large screens; ! = not active in a repeat. Unless noted, calls come from the whole dose curve; as a rule, active = well fitted curve in the direction sought with a large enough effect; inconclusive = small, poorly fitted or top-dose-only effect, or another doubt; inactive = no such curve, though single readings can be large; an effect the other way counts as inactive or inconclusive.

Clc1ccc(-c2csc(NNC3=NCCCCC3)n2)cc1	IL1B secr inh -77, TDP1 cell noCPT 16µM, DT40 TDP1 CPT inconclusive
O=C(CCS(=O)(=O)c1ccccc1)N(CCCN1CCOCC1)c1nc2ccc(F)cc2s1	IL1B secr inh -82.3, TGFb SMAD3 inh inconclusive, TDP1 cell noCPT 3.66µM, HepG2 viability 12.6µM, DT40 TDP1 CPT 2.59µM
N/C(=N\OC(=O)C(c1ccccc1)c1ccccc1)c1ccncc1	TDP1 cell noCPT 29.1µM
CCOc1ccc(NCc2cccn2-c2nnc(N3CCC(C(=O)NCCCN4CC(C)CC(C)C4)CC3)s2)cc1 (stereo not given)	IL1B secr inh -82.4, TGFb SMAD3 inh inconclusive, TDP1 cell noCPT inconclusive, DT40 TDP1 CPT inconclusive
COc1ccc(C(=O)c2cc([N+](=O)[O-])ccc2N2CCN(C)CC2)cc1	TDP1 cell noCPT 3.3µM, DT40 TDP1 CPT 2.6µM
CC1CCC(NC(=O)CCc2cn(Cc3ccc(F)cc3)c3ccccc23)CC1 (stereo not given)	TGFb SMAD3 inh inconclusive, TDP1 cell noCPT inconclusive, DT40 TDP1 CPT inconclusive (no result: IL1B secr inh, S-ASM inh)
CCOc1ccc(-c2cc3nc(C4CCN(C(=O)OC(C)(C)C)CC4)c(C(=O)Nc4c(C)cccc4C)cn3n2)cc1	TDP1 cell noCPT 13µM, DT40 TDP1 CPT 15µM (no result: IL1B secr inh, S-ASM inh)
Cn1c(SCC(=O)NCc2ccc(F)cc2)ncc(C(=O)Nc2ccccc2)c1=O	TDP1 cell noCPT inconclusive, DT40 TDP1 CPT inconclusive
O=C(c1cccs1)N1C[C@H](O)[C@@H](n2cc(-c3ccc(F)cc3)nn2)C[C@@H]1c1ccccc1	IL1B secr inh inconclusive (no result: S-ASM inh)
c1ccc(Cn2nnnc2C(c2cccnc2)N2CCN(C3CCCCC3)CC2)cc1 (stereo not given)	none
N#Cc1ccccc1S(=O)(=O)N1CCN(CC(=O)NCC2(N3CCOCC3)CCCCC2)CC1	TDP1 cell noCPT inconclusive, DT40 TDP1 CPT inconclusive
CCOc1cc(/C=N/NC(=O)C(=O)NCc2cccnc2)ccc1O	none
NS(=O)(=O)c1ccc(CNC(=O)c2cc(=O)[nH]c3ccccc23)cc1	none
Cc1cccc(S(=O)(=O)Nc2cc(Cl)ccc2N2CCOCC2)c1	TDP1 cell noCPT inconclusive
N=c1c(C(=O)NCc2ccccc2)cc2c(=O)n3ccccc3nc2n1Cc1ccco1	IL1B secr inh inconclusive, TGFb SMAD3 inh inconclusive, TDP1 cell noCPT inconclusive, DT40 TDP1 CPT inconclusive
COc1ccc(NC(=O)c2oc3c(c2C)-c2nn(Cc4c(F)cccc4Cl)cc2CC3)c(OC)c1	TDP1 cell noCPT inconclusive, DT40 TDP1 CPT inconclusive (no result: IL1B secr inh, S-ASM inh)
CCCN1CCN(c2cc3c(cc2F)c(=O)c(S(=O)(=O)c2ccc(CC)cc2)cn3CC)CC1	TGFb SMAD3 inh inconclusive, TDP1 cell noCPT 21µM, DT40 TDP1 CPT inconclusive (no result: IL1B secr inh, S-ASM inh)
O=C(C[C@@H]1C/C=C/CC[C@@H](Cc2ccc(F)cc2)C(=O)O[C@@H](c2ccccc2)CNC1=O)NCCO	TGFb SMAD3 inh inconclusive, TDP1 cell noCPT 18.4µM, DT40 TDP1 CPT inconclusive
O=C(NCC(c1ccco1)N1CCCC1)c1ccccc1Sc1ccc(C(F)(F)F)cc1[N+](=O)[O-] (stereo not given)	IL1B secr inh -75, TDP1 cell noCPT inconclusive, DT40 TDP1 CPT inconclusive
O=C(NCC(c1cccnc1)N1CCN(c2ccc(F)cc2)CC1)OCc1ccccc1 (stereo not given)	TGFb SMAD3 inh inconclusive, TDP1 cell noCPT 14.6µM, DT40 TDP1 CPT inconclusive
Cc1ccnc(NC(=O)c2ccc(NC(=O)CC3SC(N4CCCC4)=NC3=O)cc2)c1 (stereo not given)	none
Cc1c(C(=O)OCc2ccccc2)[nH]c2c1C(=O)CC(c1ccco1)C2 (stereo not given)	TGFb SMAD3 inh 2.51µM, TDP1 cell noCPT 0.92µM, DT40 TDP1 CPT 0.82µM
COCCn1c(SCC(=O)Nc2cccc(F)c2)nc2c([nH]c3ccccc32)c1=O	none
CC1=C(C)C(OCCBr)N(c2cc(O)c(Cl)cc2F)C1=O (stereo not given)	none
Cc1ccc(C)c(NC(=O)C(Sc2nc3ccccc3c(=O)n2CC(C)C)c2ccccc2)c1 (stereo not given)	TDP1 cell noCPT 2.6µM, DT40 TDP1 CPT 4.1µM
CCOCCCn1c(=S)[nH]c2cc(C(=O)N3CCN(c4ccccc4)CC3)ccc2c1=O	DT40 TDP1 CPT inconclusive
CCCn1c(=N)n(CCOc2ccc(OC)cc2)c2ccccc21	IL1B secr inh -58, TDP1 cell noCPT 18µM, DT40 TDP1 CPT 16µM
CC(C)C(OC(=O)Cn1nnc2ccccc21)C(=O)NC1CCCC1 (stereo not given)	none
CC(=O)C(C(C)=O)C1(O)C(=O)c2ccccc2C1=O	TGFb SMAD3 inh inconclusive, TDP1 cell noCPT 23µM, DT40 TDP1 CPT 26µM
CC(=O)Nc1ccc(C(=O)CSc2nnc3cc(C)c4ccccc4n23)cc1	TDP1 cell noCPT inconclusive, DT40 TDP1 CPT inconclusive (no result: IL1B secr inh, S-ASM inh)
COc1ccc(-c2cc(=O)n(-c3ccc([N+](=O)[O-])cc3)[nH]2)cc1	TGFb SMAD3 inh inconclusive, TDP1 cell noCPT 16µM, DT40 TDP1 CPT inconclusive
COc1cc(C(=O)Nc2ccccc2C(=O)NCc2cccnc2)cc(OC)c1OC	IL1B secr inh -58, TDP1 cell noCPT inconclusive
CN1CCN(c2nc(-c3cccs3)cc(C(F)(F)F)n2)CC1	IL1B secr inh inconclusive, TDP1 cell noCPT inconclusive, DT40 TDP1 CPT inconclusive
Cc1cc(C(=O)Nc2nc(-c3ccccn3)cs2)ccc1[N+](=O)[O-]	TGFb SMAD3 inh inconclusive, TDP1 cell noCPT 2.91µM, DT40 TDP1 CPT 2.31µM
O=C(Nc1cccc(Cl)c1Cl)c1cc(S(=O)(=O)N2CCCCC2)ccc1F	TDP1 cell noCPT inconclusive, DT40 TDP1 CPT inconclusive (no result: IL1B secr inh, S-ASM inh)
O=C(Nc1ccc2c(c1)OCO2)c1cccc2c1C(=O)N(Cc1cccnc1)C2	IL1B secr inh inconclusive, TDP1 cell noCPT inconclusive, DT40 TDP1 CPT inconclusive
CCN1CCN(c2ncc3c(n2)CCN(Cc2ccccc2C)C3)CC1	TDP1 cell noCPT inconclusive, DT40 TDP1 CPT inconclusive (no result: IL1B secr inh, S-ASM inh)
CC1CCCC(C)N1C(=O)COC(=O)c1ccco1 (stereo not given)	none
COc1ccc(NC(=O)CCCN2C(=O)/C(=C\c3ccco3)SC2=S)cc1	IL1B secr inh -71, TDP1 cell noCPT 16µM, DT40 TDP1 CPT inconclusive
Cc1ccc(SCC(=O)Nc2ccc(N3CCOCC3)cc2)cc1C	none
COc1ccc([C@H]2[C@@H]3C=CCC[C@@]3(C)C(=O)N2Cc2ccccc2)cc1Cl	TGFb SMAD3 inh inconclusive, TDP1 cell noCPT 21µM, DT40 TDP1 CPT inconclusive
CCN1CCN(c2ccc(S(=O)(=O)N3CCOCC3)cc2NC(=O)c2ccc(Cl)cc2Cl)CC1	TDP1 cell noCPT 21µM, DT40 TDP1 CPT inconclusive
